An excerpt weighted towards active compounds, which were near 2.1% of everything screened.
CHT block – inhibitors of human choline transporter CHT; Q9GZV3; B-score at 10 µM; AID 488975; 310,000 tested, 0.86% active; CHT-expressing cells, membrane potential dye, choline response; hits give low values;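 active = B-score over 3 SD under the library average, and starting fluorescence ratio not unusually high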;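 also: choline stimulus applied at its EC90 after an EC20 pre-addition; B-score computed on integrated fluorescence ratio after choline addition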
Target sequence (Q9GZV3 whole entry, looked up): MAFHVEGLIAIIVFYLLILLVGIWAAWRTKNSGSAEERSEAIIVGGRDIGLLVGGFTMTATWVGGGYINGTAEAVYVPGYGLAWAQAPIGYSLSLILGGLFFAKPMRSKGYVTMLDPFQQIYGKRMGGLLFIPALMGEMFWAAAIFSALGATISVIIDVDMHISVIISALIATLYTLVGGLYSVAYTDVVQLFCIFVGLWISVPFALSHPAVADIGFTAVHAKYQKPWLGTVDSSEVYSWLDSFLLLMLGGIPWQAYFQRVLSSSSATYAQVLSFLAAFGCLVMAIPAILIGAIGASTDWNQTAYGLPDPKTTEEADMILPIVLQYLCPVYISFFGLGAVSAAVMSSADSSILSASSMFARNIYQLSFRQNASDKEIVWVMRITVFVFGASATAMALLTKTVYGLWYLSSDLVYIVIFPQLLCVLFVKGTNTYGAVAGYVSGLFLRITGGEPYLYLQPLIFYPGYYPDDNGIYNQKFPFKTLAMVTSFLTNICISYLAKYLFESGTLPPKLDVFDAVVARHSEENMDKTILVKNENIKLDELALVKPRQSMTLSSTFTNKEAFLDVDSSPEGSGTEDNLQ
EP2 antag – blocks the human prostaglandin E2 receptor EP2 | C6 glioma cells expressing human EP2, cAMP TR-FRET; cells stimulated with saturating PGE2 | inhibition, % at 25 µM | 260,000 tested, 0.52% active | AID 1422;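 active = percent inhibition above 40 after rounding to a whole number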;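 also: rat C6 glioma host cells with rolipram phosphodiesterase inhibitor present; the protocol text gives 20 µM as final concentration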
EP2 mod – EP2 receptor (human) modulation; P43116; EP2-expressing cells, cAMP HTRF FRET, PGE2 co-stimulation; induction, % at 25 µM; 260,000 tested, 0.83% active; AID 940;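 active = compounds whose cAMP rise, as percent of the full-agonist control response, exceeds 60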;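 also: rat C6 glioma line stably carrying human EP2 under a CMV promoter; the protocol text gives 20 µM as final concentration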
CHT allo act – human CHT allosteric activation; Q9GZV3; CHT-expressing cells, membrane potential dye, choline EC20; hits give high values; LV-AA mutant CHT in HEK293 cells; B-score at 10 µM; 310,000 tested, 0.49% active; AID 488977;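 active = initial fluorescence not abnormally high and integrated response B-score, plate-corrected, over 3 SD above library mean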
CHT inh conf – confirmation of human choline transporter CHT inhibitors. AID 493221. CHT-expressing cells, choline membrane potential dye; LV-to-AA substituted CHT, HEK293 cells. shares compounds with CHT block. 2,400 tested, 70% active. CHT activity remaining % of control (hits give low values), % at 10 µM;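 active = choline transporter activity left, mean of duplicates at 10 µM, below buffer-only control mean minus 3 SD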;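 also: depolarization triggered by choline at its EC90 following an EC20 pre-addition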
HEK293 CHT ctr – CHT inhibitor counter-screen hit in parental HEK293 cells | shares compounds with CHT block | membrane potential dye, choline response; active = decrease or increase beyond buffer ±3SD | membrane potential ratio readout (active if shifted either direction beyond buffer ±3SD; no single direction) at 10 µM | 2,400 tested, 4% active | AID 493222;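 also: parental cells lack the transporter so any hit is non-specific; ratio is peak minus trough fluorescence over baseline after EC90 choline challenge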
Each line names hits and unclear results; the compound was inactive in the other large screens (follow-up assays come after a bar, where shown).

COc1ccc(C(=O)Nc2cc([N+](=O)[O-])ccc2N2CCN(C)CC2)cc1	none
CC1CCC(NC(=O)c2cccc(S(=O)(=O)N3CCN(c4ccc(F)cc4)CC3)c2)CC1 (stereo unspecified)	CHT block -5.6 (no result: EP2 antag, EP2 mod) | CHT inh conf inactive | HEK293 CHT ctr inactive
Cc1ccc2[nH]c3c(c2c1)CN(C)CC3	none
O=C(O)c1ccc(C2(c3ccc(C(=O)O)cc3)OC(=O)c3ccccc32)cc1	none (no result: EP2 antag, EP2 mod)
CC(C)(C)NCc1cccn1-c1sc2c(c1C#N)CCCC2	CHT block -6.3 | CHT inh conf 20% | HEK293 CHT ctr -17
Cc1ccc2nc(N3CCN(c4ccccc4)CC3)c(C=O)c(=O)n2c1	none
CN(C)Cc1ccccc1C(O)(c1ccccc1)c1ccccc1	none (no result: EP2 antag, EP2 mod)
CN(C)c1ccc(N=Nc2nc3ccccc3n2C)cc1	none
Cc1nnc(Sc2nc3ccccc3o2)c2ccccc12	CHT block -5.9 | CHT inh conf 27% | HEK293 CHT ctr inactive
COc1cccc(NC(=O)CCNS(=O)(=O)c2ccc3c(c2)CC(C)N3C(=O)C2CC2)c1 (stereo unspecified)	CHT block -5.2 (no result: EP2 antag, EP2 mod) | CHT inh conf inactive | HEK293 CHT ctr inactive
Cc1ccc(C)c(N2CCN(C(=O)COc3cc(=O)n(C)c4ccccc34)CC2)c1	none (no result: EP2 antag)
Cc1cc(C)n2c(SCC(=O)N3c4ccccc4CCc4ccccc43)nnc2n1	none (no result: CHT block, CHT allo act)
COCCSc1nnc(-c2ccncc2)n1-c1ccccc1	none (no result: CHT block, CHT allo act)
CC1CCC(NC(=O)CN2CCC(n3cnc4cccnc43)CC2)CC1 (stereo unspecified)	none (no result: CHT block, CHT allo act)
CCCCOc1cccc(C(=O)NNC(=S)NC2CCCCC2)c1	CHT block -8.78 | CHT inh conf 68.8% | HEK293 CHT ctr inactive
O=C(CC1C(=O)NC2CCCCC2N1C(=O)c1ccc(F)cc1)Nc1ccccc1 (stereo unspecified)	none
O=C(Nc1ccc(OCC(F)(F)C(F)F)c(C(F)(F)F)c1)c1ccccc1O	none
CC(C)c1cc(C(=O)NNC(=S)NC2CCCCC2)cs1	CHT block -5.55 (no result: EP2 antag, EP2 mod) | CHT inh conf 66.2% | HEK293 CHT ctr inactive
CN1/C(=C\C=Nc2cc(S(=O)(=O)N3CCOCC3)ccc2N2CCOCC2)C(C)(C)c2ccccc21	none | CHT inh conf 21% | HEK293 CHT ctr inactive
Cc1cccc(NC(=O)/C(C#N)=C\c2ccc(C(=O)O)cc2)c1	CHT block -6.62 | CHT inh conf inactive | HEK293 CHT ctr inactive
CCCCCCn1c(=O)c(F)cn(Cc2ccc(OC)c([N+](=O)[O-])c2)c1=O	CHT block -6.68 | CHT inh conf inactive | HEK293 CHT ctr inactive
Cc1ccc(NC(=O)CNC(=O)c2cccc(Cl)c2)nc1	CHT block -6.2 (no result: EP2 antag, EP2 mod) | CHT inh conf 26% | HEK293 CHT ctr inactive
COc1ccc(N2CCN(c3cc(C)nc4ccc(OC)cc34)CC2)cc1	none (no result: EP2 antag, EP2 mod)
Cc1cccc(N2CCN(C(=O)COc3cc(=O)n(C)c4ccccc34)CC2)c1C	CHT block -13 | CHT inh conf 31% | HEK293 CHT ctr inactive
CCN(C(=O)c1ccccc1)c1ccc([N+](=O)[O-])cc1	none
Cn1ccnc1C(NC(=O)C1(c2ccccc2)CC1)c1ccc(F)c(F)c1 (stereo unspecified)	none (no result: CHT block, CHT allo act)
CCOC(=O)CN1C(=O)S/C(=C/c2ccc(O)c([N+](=O)[O-])c2)C1=O	CHT block -5.5 | CHT inh conf inactive | HEK293 CHT ctr inactive
Cc1ccc(NC(=O)CSc2n[nH]c(=O)n2C2CC2)cc1S(=O)(=O)N1CCOCC1	CHT block -6.8 | CHT inh conf inactive | HEK293 CHT ctr inactive
Cc1ccc(-c2csc3nc(SCC(=O)Nc4ccc(Cl)c(C(=O)O)c4)[nH]c(=O)c23)cc1	CHT block -5.6 (no result: EP2 antag, EP2 mod) | CHT inh conf 67% | HEK293 CHT ctr inactive
CCOC(=O)c1cc(C(=O)NC(C)c2ccccc2)c(C)[nH]c1=O (stereo unspecified)	CHT block -7.4 | CHT inh conf 14% | HEK293 CHT ctr inactive
C=CC[C@H]1CC(Cc2ccccc2)=C[C@H](CC=C)N1	CHT block -8.64 | CHT inh conf -13.2% | HEK293 CHT ctr -17
CC1=C(C(=O)OC(C)C)C(c2ccc(Br)s2)NC(=O)N1C (stereo unspecified)	CHT block -5.1 | CHT inh conf 58% | HEK293 CHT ctr inactive
Cc1ccccc1N/N=C/c1c(C)nc2ccccn12	CHT block -13 (no result: EP2 antag, EP2 mod) | CHT inh conf inactive | HEK293 CHT ctr inactive
